What was measured:
Test in all cases: DAPPL (digital affinity profiling via proximity ligation, sequencing); 10 mM Tris-HCl pH 7.5, 50 mM NaCl, 1 mM DTT, 4% glycerol, room temperature, 30 min; GST-TFs on glutathione beads, 16-mer random dsDNA library, 0.1% formaldehyde crosslink after washing; high values mean tight binding
[1] = target: T1, FLI1 (Homo sapiens, UniProt Q01543 1-452); settings: protein: recombinant; tags: N-terminal GST; dsDNA, one strand shown
T1 sequence: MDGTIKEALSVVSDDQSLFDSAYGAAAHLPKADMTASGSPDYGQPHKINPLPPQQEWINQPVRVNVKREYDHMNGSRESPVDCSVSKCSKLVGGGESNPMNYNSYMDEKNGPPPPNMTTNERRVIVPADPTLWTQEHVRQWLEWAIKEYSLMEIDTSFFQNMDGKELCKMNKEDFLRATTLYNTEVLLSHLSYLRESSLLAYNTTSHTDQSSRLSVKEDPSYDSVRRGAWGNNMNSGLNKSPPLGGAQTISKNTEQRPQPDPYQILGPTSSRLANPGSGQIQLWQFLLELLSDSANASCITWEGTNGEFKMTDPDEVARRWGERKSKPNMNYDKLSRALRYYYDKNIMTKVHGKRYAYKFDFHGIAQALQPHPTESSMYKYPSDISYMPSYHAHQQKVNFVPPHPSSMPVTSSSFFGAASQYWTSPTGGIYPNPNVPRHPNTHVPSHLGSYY
Summary of the method: (§1)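 Yeast served to express human transcription factors as GST fusions, which were then captured on glutathione beads and labelled with DNA barcodes. Pooled with a tag-only sample, they were incubated with 200 nmole of a 16-mer random double-stranded DNA library for 30 min at room temperature in Tris/NaCl/DTT/glycerol buffer, washed, crosslinked with 0.1% formaldehyde, ligated by proximity, amplified by PCR and sequenced. Dividing each hexamer's read frequency for a factor by its frequency for the tag-only sample gives the binding signal.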

[2] = target: T2, ELK1 (Homo sapiens, UniProt P19419 1-428); settings: protein: recombinant; tags: N-terminal GST; dsDNA, one strand shown
T2 sequence: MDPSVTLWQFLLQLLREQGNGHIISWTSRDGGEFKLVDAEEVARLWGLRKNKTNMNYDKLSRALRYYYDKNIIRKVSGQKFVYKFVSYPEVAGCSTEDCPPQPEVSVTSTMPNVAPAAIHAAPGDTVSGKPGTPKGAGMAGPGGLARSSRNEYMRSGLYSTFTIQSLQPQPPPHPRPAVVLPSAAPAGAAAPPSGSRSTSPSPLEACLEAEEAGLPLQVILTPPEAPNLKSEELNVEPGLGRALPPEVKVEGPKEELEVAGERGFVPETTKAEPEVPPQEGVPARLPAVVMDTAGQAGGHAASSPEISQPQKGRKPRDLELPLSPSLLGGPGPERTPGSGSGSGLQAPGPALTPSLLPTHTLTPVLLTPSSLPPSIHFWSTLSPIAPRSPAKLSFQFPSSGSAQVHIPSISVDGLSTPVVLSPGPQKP
Summary of the method: as §1

[3] = target: T3, GABPA (Homo sapiens, UniProt Q06546 1-454); settings: protein: recombinant; tags: N-terminal GST; dsDNA, one strand shown
T3 sequence: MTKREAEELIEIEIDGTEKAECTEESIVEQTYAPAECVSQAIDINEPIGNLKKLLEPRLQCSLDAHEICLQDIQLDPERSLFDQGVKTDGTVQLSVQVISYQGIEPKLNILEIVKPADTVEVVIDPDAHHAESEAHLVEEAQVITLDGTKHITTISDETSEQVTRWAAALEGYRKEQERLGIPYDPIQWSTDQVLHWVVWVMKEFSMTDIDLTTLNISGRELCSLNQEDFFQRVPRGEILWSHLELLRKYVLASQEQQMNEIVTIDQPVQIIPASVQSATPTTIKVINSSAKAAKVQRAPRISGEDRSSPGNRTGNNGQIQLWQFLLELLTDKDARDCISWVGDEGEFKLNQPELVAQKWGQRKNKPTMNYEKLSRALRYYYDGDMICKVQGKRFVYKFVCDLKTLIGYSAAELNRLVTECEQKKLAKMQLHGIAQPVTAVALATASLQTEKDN
Summary of the method: as §1

[4] = target: T4, ERG (Homo sapiens, UniProt P11308 1-479); settings: protein: recombinant; tags: N-terminal GST; dsDNA, one strand shown
T4 sequence: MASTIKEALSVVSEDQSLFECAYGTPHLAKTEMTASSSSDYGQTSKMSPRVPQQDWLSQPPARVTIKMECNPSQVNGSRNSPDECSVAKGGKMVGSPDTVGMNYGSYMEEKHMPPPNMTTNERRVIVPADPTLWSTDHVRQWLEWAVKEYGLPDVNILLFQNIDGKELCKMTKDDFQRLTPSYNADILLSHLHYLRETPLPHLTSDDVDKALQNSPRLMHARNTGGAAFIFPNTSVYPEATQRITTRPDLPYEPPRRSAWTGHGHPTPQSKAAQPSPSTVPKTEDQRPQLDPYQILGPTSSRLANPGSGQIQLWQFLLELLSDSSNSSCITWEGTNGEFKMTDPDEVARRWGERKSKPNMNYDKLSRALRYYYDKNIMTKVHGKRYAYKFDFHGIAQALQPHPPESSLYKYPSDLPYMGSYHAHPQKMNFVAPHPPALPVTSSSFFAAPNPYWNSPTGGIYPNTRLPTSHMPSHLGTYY
Summary of the method: as §1

[5] = target: ELF1 (Homo sapiens, UniProt P32519 1-619); settings: protein: recombinant; tags: N-terminal GST; dsDNA, one strand shown
Summary of the method: as §1

[6] = target: T5, EHF (Homo sapiens, UniProt Q9NZC4 1-300); settings: protein: recombinant; tags: N-terminal GST; dsDNA, one strand shown
T5 sequence: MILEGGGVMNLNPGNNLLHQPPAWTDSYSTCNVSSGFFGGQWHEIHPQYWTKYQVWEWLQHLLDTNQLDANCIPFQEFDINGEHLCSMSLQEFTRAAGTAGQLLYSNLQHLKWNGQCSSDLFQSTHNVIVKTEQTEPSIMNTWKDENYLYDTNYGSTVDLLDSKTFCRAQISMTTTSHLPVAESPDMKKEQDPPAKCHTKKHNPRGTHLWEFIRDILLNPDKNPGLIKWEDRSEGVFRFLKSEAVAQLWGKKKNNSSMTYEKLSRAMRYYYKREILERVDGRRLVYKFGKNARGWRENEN
Summary of the method: as §1

[7] = target: SPI1 (Homo sapiens, UniProt P17947 1-270); settings: protein: recombinant; tags: N-terminal GST; dsDNA, one strand shown
Summary of the method: as §1

[8] = target: SPIB (Homo sapiens, UniProt Q01892 1-262); settings: protein: recombinant; tags: N-terminal GST; dsDNA, one strand shown
Summary of the method: as §1

[9] = target: T6, ELK3 (Homo sapiens, UniProt P41970 1-407); settings: protein: recombinant; tags: N-terminal GST; dsDNA, one strand shown
T6 sequence: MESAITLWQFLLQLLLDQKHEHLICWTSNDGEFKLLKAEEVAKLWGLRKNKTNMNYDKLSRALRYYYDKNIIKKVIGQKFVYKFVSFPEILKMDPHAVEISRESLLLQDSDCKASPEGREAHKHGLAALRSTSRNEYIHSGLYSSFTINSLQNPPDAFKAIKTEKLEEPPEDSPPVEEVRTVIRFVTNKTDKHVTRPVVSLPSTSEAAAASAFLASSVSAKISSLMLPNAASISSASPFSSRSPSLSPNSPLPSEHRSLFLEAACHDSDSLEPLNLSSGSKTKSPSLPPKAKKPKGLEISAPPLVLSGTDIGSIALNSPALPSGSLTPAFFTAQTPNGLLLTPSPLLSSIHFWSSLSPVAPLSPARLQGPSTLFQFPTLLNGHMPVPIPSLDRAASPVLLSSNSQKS
Summary of the method: as §1

[10] = target: T7, FEV (Homo sapiens, UniProt Q99581 1-238); settings: protein: recombinant; tags: N-terminal GST; dsDNA, one strand shown
T7 sequence: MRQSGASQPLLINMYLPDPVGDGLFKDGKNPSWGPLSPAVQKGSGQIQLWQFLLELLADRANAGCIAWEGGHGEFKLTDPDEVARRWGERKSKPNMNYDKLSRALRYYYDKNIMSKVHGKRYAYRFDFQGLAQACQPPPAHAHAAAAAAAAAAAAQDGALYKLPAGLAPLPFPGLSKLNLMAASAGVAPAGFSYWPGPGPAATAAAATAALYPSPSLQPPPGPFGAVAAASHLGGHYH
Summary of the method: as §1

[11] = target: ETV5 (Homo sapiens, UniProt P41161 1-510); settings: protein: recombinant; tags: N-terminal GST; dsDNA, one strand shown
Summary of the method: as §1

[12] = target: HSF1 (Homo sapiens, UniProt Q00613 1-529); settings: protein: recombinant; tags: N-terminal GST; chain copies: 3; dsDNA, one strand shown
Summary of the method: as §1

[13] = target: T8, SPIC (Homo sapiens, UniProt Q8N5J4 1-248); settings: protein: recombinant; tags: N-terminal GST; dsDNA, one strand shown
T8 sequence: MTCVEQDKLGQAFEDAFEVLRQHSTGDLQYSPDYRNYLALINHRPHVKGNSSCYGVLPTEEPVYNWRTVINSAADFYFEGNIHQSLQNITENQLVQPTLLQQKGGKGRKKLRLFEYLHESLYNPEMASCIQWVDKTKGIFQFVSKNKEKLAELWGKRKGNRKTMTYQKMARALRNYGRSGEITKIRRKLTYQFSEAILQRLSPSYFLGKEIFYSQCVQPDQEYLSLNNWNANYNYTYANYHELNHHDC
Summary of the method: as §1

[14] = target: ELF4 (Homo sapiens, UniProt Q99607 1-663); settings: protein: recombinant; tags: N-terminal GST; dsDNA, one strand shown
Summary of the method: as §1

[15] = target: T9, ELK4 (Homo sapiens, UniProt P28324-2 1-405); settings: protein: recombinant; tags: N-terminal GST; dsDNA, one strand shown
T9 sequence: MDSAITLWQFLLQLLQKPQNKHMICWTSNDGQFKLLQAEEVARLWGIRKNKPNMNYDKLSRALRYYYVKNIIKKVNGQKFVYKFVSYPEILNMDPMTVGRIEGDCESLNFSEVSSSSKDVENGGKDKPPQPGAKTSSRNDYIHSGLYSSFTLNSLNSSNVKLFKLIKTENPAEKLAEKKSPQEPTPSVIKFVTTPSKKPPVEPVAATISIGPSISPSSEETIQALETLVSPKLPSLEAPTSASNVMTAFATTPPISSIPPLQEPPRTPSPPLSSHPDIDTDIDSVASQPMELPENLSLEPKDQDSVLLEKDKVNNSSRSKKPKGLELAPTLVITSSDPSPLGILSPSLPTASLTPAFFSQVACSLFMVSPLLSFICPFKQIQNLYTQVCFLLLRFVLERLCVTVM
Summary of the method: as §1

[16] = target: T10, ETV2 (Homo sapiens, UniProt O00321 1-342); settings: protein: recombinant; tags: N-terminal GST; dsDNA, one strand shown
T10 sequence: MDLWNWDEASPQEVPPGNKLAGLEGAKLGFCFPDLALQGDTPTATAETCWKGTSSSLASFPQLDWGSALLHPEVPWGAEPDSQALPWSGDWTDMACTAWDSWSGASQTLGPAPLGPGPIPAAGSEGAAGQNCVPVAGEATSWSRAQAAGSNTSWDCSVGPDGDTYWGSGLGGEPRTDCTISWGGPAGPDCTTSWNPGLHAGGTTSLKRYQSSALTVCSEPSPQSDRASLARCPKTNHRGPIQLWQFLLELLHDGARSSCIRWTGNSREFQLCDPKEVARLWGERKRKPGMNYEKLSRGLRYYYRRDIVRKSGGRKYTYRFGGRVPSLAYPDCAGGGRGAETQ
Summary of the method: as §1

[17] = target: T11, ELF3 (Homo sapiens, UniProt P78545 1-371); settings: protein: recombinant; tags: N-terminal GST; dsDNA, one strand shown
T11 sequence: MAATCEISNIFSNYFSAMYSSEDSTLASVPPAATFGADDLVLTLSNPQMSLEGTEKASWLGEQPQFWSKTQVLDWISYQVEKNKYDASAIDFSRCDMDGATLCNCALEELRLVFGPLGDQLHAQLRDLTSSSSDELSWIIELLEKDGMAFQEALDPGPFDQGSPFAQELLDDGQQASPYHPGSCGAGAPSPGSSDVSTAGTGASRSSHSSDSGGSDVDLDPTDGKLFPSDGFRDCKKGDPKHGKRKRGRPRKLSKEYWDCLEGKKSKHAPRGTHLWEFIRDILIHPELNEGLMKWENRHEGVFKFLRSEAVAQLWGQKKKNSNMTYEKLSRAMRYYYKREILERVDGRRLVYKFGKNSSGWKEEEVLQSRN
Summary of the method: as §1

[18] = target: CRX (Homo sapiens, UniProt O43186 1-299); settings: protein: recombinant; tags: N-terminal GST; dsDNA, one strand shown
Summary of the method: as §1

[19] = target: ETV1 (Homo sapiens, UniProt P50549 1-477); settings: protein: recombinant; tags: N-terminal GST; dsDNA, one strand shown
Summary of the method: as §1

Chain of SPIB (Q01892 whole entry): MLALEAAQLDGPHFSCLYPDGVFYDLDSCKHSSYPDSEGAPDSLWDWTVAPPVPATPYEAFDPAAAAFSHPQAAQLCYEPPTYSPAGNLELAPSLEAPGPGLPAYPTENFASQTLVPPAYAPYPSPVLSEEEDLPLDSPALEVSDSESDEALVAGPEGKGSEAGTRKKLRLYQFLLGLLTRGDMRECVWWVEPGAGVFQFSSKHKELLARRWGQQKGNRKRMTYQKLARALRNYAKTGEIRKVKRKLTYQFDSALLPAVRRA
Chain of CRX (O43186 whole entry): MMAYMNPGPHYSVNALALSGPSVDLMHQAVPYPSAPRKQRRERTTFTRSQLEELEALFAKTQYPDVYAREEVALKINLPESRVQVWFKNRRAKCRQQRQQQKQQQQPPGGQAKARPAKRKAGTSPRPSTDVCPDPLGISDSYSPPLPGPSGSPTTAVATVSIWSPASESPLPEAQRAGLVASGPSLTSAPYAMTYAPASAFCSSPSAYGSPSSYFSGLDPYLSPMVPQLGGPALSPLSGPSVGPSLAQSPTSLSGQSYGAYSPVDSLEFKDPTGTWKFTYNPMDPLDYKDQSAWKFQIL
Chain of ELF4 (Q99607 whole entry): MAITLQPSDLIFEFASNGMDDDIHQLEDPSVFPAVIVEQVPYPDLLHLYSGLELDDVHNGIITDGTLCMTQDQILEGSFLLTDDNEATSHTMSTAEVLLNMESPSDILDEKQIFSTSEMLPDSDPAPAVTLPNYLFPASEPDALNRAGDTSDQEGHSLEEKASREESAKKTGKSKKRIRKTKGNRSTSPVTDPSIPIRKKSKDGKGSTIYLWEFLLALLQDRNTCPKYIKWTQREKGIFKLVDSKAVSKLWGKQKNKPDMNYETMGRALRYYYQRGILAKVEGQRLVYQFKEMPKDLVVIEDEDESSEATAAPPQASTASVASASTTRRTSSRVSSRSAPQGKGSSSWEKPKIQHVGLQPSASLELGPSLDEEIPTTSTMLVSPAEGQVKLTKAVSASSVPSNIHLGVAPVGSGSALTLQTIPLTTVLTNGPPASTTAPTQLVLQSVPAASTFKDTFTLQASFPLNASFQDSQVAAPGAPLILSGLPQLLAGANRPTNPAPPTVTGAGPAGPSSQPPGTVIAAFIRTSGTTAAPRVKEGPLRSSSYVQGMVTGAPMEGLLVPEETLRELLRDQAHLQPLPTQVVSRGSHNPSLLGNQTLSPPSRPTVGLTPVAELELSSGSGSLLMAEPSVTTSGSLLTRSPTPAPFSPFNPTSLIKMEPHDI
Chain of ELF1 (P32519 whole entry): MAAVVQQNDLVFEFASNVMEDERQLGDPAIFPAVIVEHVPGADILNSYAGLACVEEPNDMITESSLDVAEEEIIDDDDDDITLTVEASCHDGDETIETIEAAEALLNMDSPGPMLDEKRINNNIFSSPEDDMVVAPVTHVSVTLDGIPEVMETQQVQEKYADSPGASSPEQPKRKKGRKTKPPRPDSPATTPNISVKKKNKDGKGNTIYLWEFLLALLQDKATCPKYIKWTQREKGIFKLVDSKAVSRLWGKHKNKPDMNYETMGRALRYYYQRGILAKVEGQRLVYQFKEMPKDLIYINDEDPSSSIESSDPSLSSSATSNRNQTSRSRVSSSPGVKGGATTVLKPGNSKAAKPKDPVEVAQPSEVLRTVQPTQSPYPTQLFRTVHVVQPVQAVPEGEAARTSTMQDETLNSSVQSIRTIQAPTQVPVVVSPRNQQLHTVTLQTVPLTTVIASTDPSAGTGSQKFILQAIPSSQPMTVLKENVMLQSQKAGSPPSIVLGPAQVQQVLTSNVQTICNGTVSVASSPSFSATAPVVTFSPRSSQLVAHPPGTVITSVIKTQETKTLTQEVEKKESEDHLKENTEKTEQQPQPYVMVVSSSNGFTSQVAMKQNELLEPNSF
Chain of ETV1 (P50549 whole entry): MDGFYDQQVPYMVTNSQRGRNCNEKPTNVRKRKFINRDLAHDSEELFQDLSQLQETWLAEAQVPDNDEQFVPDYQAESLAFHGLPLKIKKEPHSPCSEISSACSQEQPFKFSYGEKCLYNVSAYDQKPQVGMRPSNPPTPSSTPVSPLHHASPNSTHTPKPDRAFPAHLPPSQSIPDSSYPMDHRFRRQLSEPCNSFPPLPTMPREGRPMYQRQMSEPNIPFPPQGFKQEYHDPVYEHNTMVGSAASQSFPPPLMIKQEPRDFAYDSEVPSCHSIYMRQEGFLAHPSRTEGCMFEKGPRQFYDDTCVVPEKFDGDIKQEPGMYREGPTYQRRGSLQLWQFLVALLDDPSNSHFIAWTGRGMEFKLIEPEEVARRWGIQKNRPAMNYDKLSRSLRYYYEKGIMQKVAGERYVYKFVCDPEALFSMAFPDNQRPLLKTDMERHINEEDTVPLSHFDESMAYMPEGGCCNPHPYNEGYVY
Chain of ETV5 (P41161 whole entry): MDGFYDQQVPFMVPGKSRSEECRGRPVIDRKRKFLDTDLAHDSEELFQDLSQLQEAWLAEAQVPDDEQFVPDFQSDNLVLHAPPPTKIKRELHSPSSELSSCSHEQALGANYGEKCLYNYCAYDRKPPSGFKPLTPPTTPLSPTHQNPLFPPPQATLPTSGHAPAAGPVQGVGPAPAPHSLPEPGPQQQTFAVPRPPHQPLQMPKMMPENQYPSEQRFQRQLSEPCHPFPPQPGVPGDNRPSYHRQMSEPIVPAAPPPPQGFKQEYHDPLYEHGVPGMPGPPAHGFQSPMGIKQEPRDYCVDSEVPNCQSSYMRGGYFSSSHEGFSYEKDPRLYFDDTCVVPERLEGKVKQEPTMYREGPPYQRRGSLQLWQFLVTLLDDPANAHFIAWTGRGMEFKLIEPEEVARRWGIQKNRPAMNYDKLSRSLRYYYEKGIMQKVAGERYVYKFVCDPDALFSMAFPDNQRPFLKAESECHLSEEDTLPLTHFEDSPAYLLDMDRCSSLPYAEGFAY
Chain of HSF1 (Q00613 whole entry): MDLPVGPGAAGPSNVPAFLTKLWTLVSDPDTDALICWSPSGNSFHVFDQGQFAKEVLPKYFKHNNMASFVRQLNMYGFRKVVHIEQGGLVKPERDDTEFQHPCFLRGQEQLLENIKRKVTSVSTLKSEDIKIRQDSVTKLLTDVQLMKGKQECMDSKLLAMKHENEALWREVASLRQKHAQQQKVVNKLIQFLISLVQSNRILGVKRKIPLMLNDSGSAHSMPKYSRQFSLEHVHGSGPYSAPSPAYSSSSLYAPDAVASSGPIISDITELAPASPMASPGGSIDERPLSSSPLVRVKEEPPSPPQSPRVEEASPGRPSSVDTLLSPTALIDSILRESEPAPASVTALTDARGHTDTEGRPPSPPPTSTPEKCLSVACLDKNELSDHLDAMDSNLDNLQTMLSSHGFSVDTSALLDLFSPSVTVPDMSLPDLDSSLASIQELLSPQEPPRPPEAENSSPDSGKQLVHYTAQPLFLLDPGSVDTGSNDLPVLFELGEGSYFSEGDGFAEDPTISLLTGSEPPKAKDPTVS

TTGGGG
binding signal [1]: 1.4 fold enrichment (6-mer frequency, TF over GST control)
binding signal [2]: 1.24 fold enrichment (6-mer frequency, TF over GST control)
binding signal [3]: 1.33 fold enrichment (6-mer frequency, TF over GST control)
binding signal [4]: 1.21 fold enrichment (6-mer frequency, TF over GST control)
binding signal [5]: 1.32 fold enrichment (6-mer frequency, TF over GST control)
binding signal [6]: 1.27 fold enrichment (6-mer frequency, TF over GST control)
binding signal [7]: 1.26 fold enrichment (6-mer frequency, TF over GST control)
binding signal [8]: 1.15 fold enrichment (6-mer frequency, TF over GST control)
binding signal [9]: 1.31 fold enrichment (6-mer frequency, TF over GST control)
binding signal [10]: 1.17 fold enrichment (6-mer frequency, TF over GST control)
binding signal [11]: 1.24 fold enrichment (6-mer frequency, TF over GST control)
binding signal [12]: 1.11 fold enrichment (6-mer frequency, TF over GST control)
binding signal [13]: 1.21 fold enrichment (6-mer frequency, TF over GST control)
binding signal [14]: 1.24 fold enrichment (6-mer frequency, TF over GST control)
binding signal [15]: 1.34 fold enrichment (6-mer frequency, TF over GST control)
binding signal [16]: 1.17 fold enrichment (6-mer frequency, TF over GST control)
binding signal [17]: 1.24 fold enrichment (6-mer frequency, TF over GST control)
binding signal [18]: 1.23 fold enrichment (6-mer frequency, TF over GST control)
binding signal [19]: 1.38 fold enrichment (6-mer frequency, TF over GST control)
